Screen size: about 5,500 compounds; about 2,000 (36%) were called active. Inconclusive results (about 18%) are left out. No stated cut-off is given here; in the data, active means normalized growth mostly below about 0.91 (no sharp cut-off); inconclusive means no clear call, values can overlap the other calls; inactive means mostly above about 0.92. This is one part of the list.
Test: chemical genetic growth profiling, strain panel (AID 1159580);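 further: tested at 20 µM; growth read once vehicle control cultures reached saturation at 30 °C; 1 = growth at the plate median or of vehicle wells; lower values mean less growth of the strain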
Conditions: growth OD
[1] = S. cerevisiae deletion strains, locus YAL013W, strain DEP1, hits give low values
[2] = S. cerevisiae deletion strains, locus YBR021W, strain FUR4, hits give low values
[3] = S. cerevisiae deletion strains, locus YBR229C, strain ROT2, hits give low values
[4] = S. cerevisiae deletion strains, locus YCL029C, strain bik1, hits give low values
[5] = S. cerevisiae deletion strains, locus YDL035C, strain GPR1, hits give low values
[6] = S. cerevisiae deletion strains, locus YDL074C, strain BRE1, hits give low values
[7] = S. cerevisiae deletion strains, locus YDL101C, strain DUN1, hits give low values
[8] = S. cerevisiae deletion strains, locus YDL134C, strain PPH21, hits give low values
[9] = S. cerevisiae deletion strains, locus YDL185W, strain tfp1, hits give low values
[10] = S. cerevisiae deletion strains, locus YDL192W, strain arf1, hits give low values
[11] = S. cerevisiae deletion strains, locus YDR101C, strain arx1, hits give low values
[12] = S. cerevisiae deletion strains, locus YDR150W, strain NUM1, hits give low values
[13] = S. cerevisiae deletion strains, locus YDR162C, strain NBP2, hits give low values
[14] = S. cerevisiae deletion strains, locus YDR318W, strain mcm21, hits give low values
[15] = S. cerevisiae deletion strains, locus YDR388W, hits give low values
[16] = S. cerevisiae deletion strains, locus YDR502C, strain sam2, hits give low values
[17] = S. cerevisiae deletion strains, locus YEL061C, strain CIN8, hits give low values
[18] = S. cerevisiae deletion strains, locus YER110C, hits give low values
[19] = S. cerevisiae deletion strains, locus YER155C, strain BEM2, hits give low values
[20] = S. cerevisiae deletion strains, locus YER167W, strain BCK2, hits give low values
[21] = S. cerevisiae deletion strains, locus YGL078C, strain dbp3, hits give low values
[22] = S. cerevisiae deletion strains, locus YGL086W, strain mad1, hits give low values
[23] = S. cerevisiae deletion strains, locus YGL248W, strain PDE1, hits give low values
[24] = S. cerevisiae deletion strains, locus YGR078C, strain PAC10, hits give low values
[25] = S. cerevisiae deletion strains, locus YGR135W, strain pre9, hits give low values
[26] = S. cerevisiae deletion strains, locus YGR229C, strain SMI1, hits give low values
[27] = S. cerevisiae deletion strains, locus YGR252W, strain gcn5, hits give low values
[28] = S. cerevisiae deletion strains, locus YHR030C, strain SLT2, hits give low values
[29] = S. cerevisiae deletion strains, locus YHR079C, strain IRE1 (second series), hits give low values
[30] = S. cerevisiae deletion strains, locus YHR094C, strain hxt1, hits give low values
[31] = S. cerevisiae deletion strains, locus YHR129C, strain ARP1, hits give low values
[32] = S. cerevisiae deletion strains, locus YHR200W, strain rpn10, hits give low values
[33] = S. cerevisiae deletion strains, locus YIL066C, strain RNR3, hits give low values
[34] = S. cerevisiae deletion strains, locus YIL073C, strain SPO22, hits give low values
[35] = S. cerevisiae deletion strains, locus YIL125W, strain kgd1, hits give low values
[36] = S. cerevisiae deletion strains, locus YIR030C, strain dcg1, hits give low values
[37] = S. cerevisiae deletion strains, locus YJL095W, strain BCK1, hits give low values
[38] = S. cerevisiae deletion strains, locus YJL134W, strain LCB3, hits give low values
[39] = S. cerevisiae deletion strains, locus YJL168C, strain set2, hits give low values
[40] = S. cerevisiae deletion strains, locus YJL187C, strain SWE1 (second series), hits give low values
[41] = S. cerevisiae deletion strains, locus YJR043C, strain POL32, hits give low values
[42] = S. cerevisiae deletion strains, locus YJR075W, strain HOC1, hits give low values
[43] = S. cerevisiae deletion strains, locus YKL009W, strain mrt4, hits give low values
[44] = S. cerevisiae deletion strains, locus YKL068W, hits give low values
[45] = S. cerevisiae deletion strains, locus YKL085W, strain MDH1 (second series), hits give low values
[46] = S. cerevisiae deletion strains, locus YKL085W, strain MDH1, hits give low values
[47] = S. cerevisiae deletion strains, locus YKL190W, strain CNB1, hits give low values
[48] = S. cerevisiae deletion strains, locus YKR001C, strain vps1, hits give low values
[49] = S. cerevisiae deletion strains, locus YLR039C, strain RIC1, hits give low values
[50] = S. cerevisiae deletion strains, locus YLR058C, strain SHM2, hits give low values
[51] = S. cerevisiae deletion strains, locus YLR102C, strain apc9, hits give low values
[52] = S. cerevisiae deletion strains, locus YLR262C, strain YPT6, hits give low values
[53] = S. cerevisiae deletion strains, locus YLR268W, strain sec22, hits give low values
[54] = S. cerevisiae deletion strains, locus YLR330W, strain CHS5, hits give low values
[55] = S. cerevisiae deletion strains, locus YLR342W, strain FKS1 (second series), hits give low values
[56] = S. cerevisiae deletion strains, locus YLR371W, strain rom2, hits give low values
[57] = S. cerevisiae deletion strains, locus YLR418C, strain cdc73, hits give low values
[58] = S. cerevisiae deletion strains, locus YML016C, strain PPZ1, hits give low values
[59] = S. cerevisiae deletion strains, locus YML032C, strain rad52, hits give low values
[60] = S. cerevisiae deletion strains, locus YML124C, strain tub3, hits give low values
[61] = S. cerevisiae deletion strains, locus YMR078C, strain ctf18, hits give low values
[62] = S. cerevisiae deletion strains, locus YMR223W, strain ubp8, hits give low values
[63] = S. cerevisiae deletion strains, locus YMR263W, strain SAP30, hits give low values
[64] = S. cerevisiae deletion strains, locus YMR307W, strain GAS1, hits give low values
[65] = S. cerevisiae deletion strains, locus YNL067W, strain RPL9B, hits give low values
[66] = S. cerevisiae deletion strains, locus YNL128W, strain TEP1, hits give low values
[67] = S. cerevisiae deletion strains, locus YNL153C, strain GIM3, hits give low values
[68] = S. cerevisiae deletion strains, locus YNL233W, strain BNI4, hits give low values
[69] = S. cerevisiae deletion strains, locus YNL250W, strain rad50, hits give low values
[70] = S. cerevisiae deletion strains, locus YNL271C, strain bni1, hits give low values
[71] = S. cerevisiae deletion strains, locus YNL298W, strain CLA4, hits give low values
[72] = S. cerevisiae deletion strains, locus YNL307C, strain MCK1, hits give low values
[73] = S. cerevisiae deletion strains, locus YNL322C, strain KRE1, hits give low values
[74] = S. cerevisiae deletion strains, locus YNR052C, strain pop2, hits give low values
[75] = S. cerevisiae deletion strains, locus YOL006C, strain TOP1, hits give low values
[76] = S. cerevisiae deletion strains, locus YOL012C, strain htz1
[77] = S. cerevisiae deletion strains, locus YOL147C, strain pex11, hits give low values
[78] = S. cerevisiae deletion strains, locus YOR061W, strain CKA2, hits give low values
[79] = S. cerevisiae deletion strains, locus YOR069W, strain VPS5, hits give low values
[80] = S. cerevisiae deletion strains, locus YOR136W, strain idh2, hits give low values
[81] = S. cerevisiae deletion strains, locus YOR144C, strain elg1, hits give low values
[82] = S. cerevisiae deletion strains, locus YOR184W, strain ser1, hits give low values
[83] = S. cerevisiae deletion strains, locus YOR316C, strain cot1, hits give low values
[84] = S. cerevisiae deletion strains, locus YPL055C, strain LGE1, hits give low values
[85] = S. cerevisiae deletion strains, locus YPL241C, strain CIN2, hits give low values
[86] = S. cerevisiae deletion strains, locus YPR119W, strain clb2, hits give low values
[87] = S. cerevisiae deletion strains, locus YPR141C, strain kar3, hits give low values
[88] = S. cerevisiae deletion strains, locus YPR163C, strain tif3, hits give low values
[89] = S. cerevisiae deletion strains, locus YPR167C, strain met16, hits give low values
[90] = S. cerevisiae deletion strains, strain wtn01, hits give low values
[91] = S. cerevisiae strains, strain wild type, hits give low values

Measured: normalized growth

C=C1C(C)C2C(Cc3ccccc3)NC(=O)C23OC(=O)/C=C/C(=O)CCCC(C)C/C=C/C3C1O (configuration not stated)
active: [15] 0.908 | [26] 0.609 | [28] 0.652 | [52] 0.597 | [64] 0.586 | [71] 0.896 | [72] 0.841 | [88] 0.884
inactive: [1] 0.981 | [2] 0.956 | [3] 1.01 | [4] 1.01 | [5] 0.952 | [6] 0.987 | [7] 1.01 | [8] 0.984 | [9] 1.02 | [10] 0.994 | [11] 1 | [12] 0.985 | [13] 0.912 | [14] 0.958 | [16] 0.998 | [17] 1.01 | [18] 1.01 | [19] 0.995 | [20] 0.974 | [21] 0.99 | [22] 0.998 | [23] 0.973 | [24] 0.864 | [25] 0.99 | [27] 0.966 | [29] 1.01 | [30] 1 | [31] 0.972 | [32] 1.01 | [33] 0.988 | [34] 0.815 | [35] 0.99 | [36] 1.01 | [37] 1.01 | [38] 1 | [39] 1.01 | [40] 1.01 | [41] 0.975 | [42] 1.03 | [43] 1.02 | [44] 0.993 | [45] 0.977 | [46] 0.977 | [47] 1 | [48] 0.935 | [49] 0.893 | [50] 1.01 | [51] 1.01 | [53] 1.03 | [54] 0.988 | [55] 0.805 | [56] 1.02 | [57] 0.94 | [58] 1 | [59] 1.01 | [60] 1.01 | [61] 1.01 | [62] 0.986 | [63] 1 | [65] 0.975 | [66] 0.973 | [67] 0.989 | [68] 1.02 | [69] 1.01 | [70] 0.96 | [73] 1.01 | [74] 1.01 | [75] 0.79 | [76] 0.448 | [77] 1 | [78] 0.996 | [79] 1 | [80] 0.991 | [81] 1 | [82] 0.992 | [83] 1.01 | [84] 0.97 | [85] 1 | [86] 1 | [87] 1.01 | [89] 1.01 | [90] 0.983 | [91] 0.966

C=C1C(C)C2C(Cc3ccccc3)NC(=O)C23OC(=O)/C=C/C(O)CCCC(C)C/C=C/C3C1O (configuration not stated)
inactive: [1] 1.01 | [2] 1.01 | [3] 1 | [4] 0.997 | [5] 1.02 | [6] 1.04 | [7] 1.01 | [8] 1.01 | [9] 1 | [10] 1 | [11] 0.995 | [12] 1.01 | [13] 0.998 | [14] 1 | [15] 1 | [16] 0.996 | [17] 1 | [18] 0.997 | [19] 0.993 | [20] 1.01 | [21] 1 | [22] 0.988 | [23] 0.997 | [24] 1.02 | [25] 0.999 | [26] 1.03 | [27] 1 | [28] 1 | [29] 0.987 | [30] 1.01 | [31] 0.998 | [32] 1 | [33] 1.02 | [34] 1.06 | [35] 0.984 | [36] 0.998 | [37] 1 | [38] 1 | [39] 0.998 | [40] 1.01 | [41] 1.01 | [42] 0.996 | [43] 1.01 | [44] 1 | [45] 0.999 | [46] 0.999 | [47] 1.01 | [48] 0.994 | [49] 1.01 | [50] 1 | [51] 1.01 | [52] 1.02 | [53] 1 | [54] 1.01 | [55] 1.02 | [56] 1.01 | [57] 0.995 | [58] 1 | [59] 1 | [60] 0.997 | [61] 0.992 | [62] 1 | [63] 1.01 | [64] 1.02 | [65] 1.01 | [66] 1.01 | [67] 1.02 | [68] 0.994 | [69] 1 | [70] 0.998 | [71] 0.995 | [72] 1.01 | [73] 1.01 | [74] 1.01 | [75] 1.03 | [76] 0.948 | [77] 0.997 | [78] 1 | [79] 1 | [80] 0.999 | [81] 1 | [82] 1.03 | [83] 1 | [84] 1.03 | [85] 1.01 | [86] 0.999 | [87] 1 | [88] 1 | [89] 0.999 | [90] 0.995 | [91] 1.01

Reference: PubChem BioAssay AID1159580 (chemical genetic matrix, 2015)
